The full list was thinned out, with hits kept by preference.
Dicer inh: blocks human Dicer maturation of pre-miR-21. cat-ELCCA pre-miR-21 Dicer processing, chemiluminescence; stronger effect = higher value. z-score at 25 µM. 47,000 tested, 6% active. AID 1347074; in the data active = z-score above about 3, passing the limit was not always enough;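 also: higher signal means more uncleaved substrate so more Dicer inhibition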
Target sequence (Q9UPY3 whole entry, looked up): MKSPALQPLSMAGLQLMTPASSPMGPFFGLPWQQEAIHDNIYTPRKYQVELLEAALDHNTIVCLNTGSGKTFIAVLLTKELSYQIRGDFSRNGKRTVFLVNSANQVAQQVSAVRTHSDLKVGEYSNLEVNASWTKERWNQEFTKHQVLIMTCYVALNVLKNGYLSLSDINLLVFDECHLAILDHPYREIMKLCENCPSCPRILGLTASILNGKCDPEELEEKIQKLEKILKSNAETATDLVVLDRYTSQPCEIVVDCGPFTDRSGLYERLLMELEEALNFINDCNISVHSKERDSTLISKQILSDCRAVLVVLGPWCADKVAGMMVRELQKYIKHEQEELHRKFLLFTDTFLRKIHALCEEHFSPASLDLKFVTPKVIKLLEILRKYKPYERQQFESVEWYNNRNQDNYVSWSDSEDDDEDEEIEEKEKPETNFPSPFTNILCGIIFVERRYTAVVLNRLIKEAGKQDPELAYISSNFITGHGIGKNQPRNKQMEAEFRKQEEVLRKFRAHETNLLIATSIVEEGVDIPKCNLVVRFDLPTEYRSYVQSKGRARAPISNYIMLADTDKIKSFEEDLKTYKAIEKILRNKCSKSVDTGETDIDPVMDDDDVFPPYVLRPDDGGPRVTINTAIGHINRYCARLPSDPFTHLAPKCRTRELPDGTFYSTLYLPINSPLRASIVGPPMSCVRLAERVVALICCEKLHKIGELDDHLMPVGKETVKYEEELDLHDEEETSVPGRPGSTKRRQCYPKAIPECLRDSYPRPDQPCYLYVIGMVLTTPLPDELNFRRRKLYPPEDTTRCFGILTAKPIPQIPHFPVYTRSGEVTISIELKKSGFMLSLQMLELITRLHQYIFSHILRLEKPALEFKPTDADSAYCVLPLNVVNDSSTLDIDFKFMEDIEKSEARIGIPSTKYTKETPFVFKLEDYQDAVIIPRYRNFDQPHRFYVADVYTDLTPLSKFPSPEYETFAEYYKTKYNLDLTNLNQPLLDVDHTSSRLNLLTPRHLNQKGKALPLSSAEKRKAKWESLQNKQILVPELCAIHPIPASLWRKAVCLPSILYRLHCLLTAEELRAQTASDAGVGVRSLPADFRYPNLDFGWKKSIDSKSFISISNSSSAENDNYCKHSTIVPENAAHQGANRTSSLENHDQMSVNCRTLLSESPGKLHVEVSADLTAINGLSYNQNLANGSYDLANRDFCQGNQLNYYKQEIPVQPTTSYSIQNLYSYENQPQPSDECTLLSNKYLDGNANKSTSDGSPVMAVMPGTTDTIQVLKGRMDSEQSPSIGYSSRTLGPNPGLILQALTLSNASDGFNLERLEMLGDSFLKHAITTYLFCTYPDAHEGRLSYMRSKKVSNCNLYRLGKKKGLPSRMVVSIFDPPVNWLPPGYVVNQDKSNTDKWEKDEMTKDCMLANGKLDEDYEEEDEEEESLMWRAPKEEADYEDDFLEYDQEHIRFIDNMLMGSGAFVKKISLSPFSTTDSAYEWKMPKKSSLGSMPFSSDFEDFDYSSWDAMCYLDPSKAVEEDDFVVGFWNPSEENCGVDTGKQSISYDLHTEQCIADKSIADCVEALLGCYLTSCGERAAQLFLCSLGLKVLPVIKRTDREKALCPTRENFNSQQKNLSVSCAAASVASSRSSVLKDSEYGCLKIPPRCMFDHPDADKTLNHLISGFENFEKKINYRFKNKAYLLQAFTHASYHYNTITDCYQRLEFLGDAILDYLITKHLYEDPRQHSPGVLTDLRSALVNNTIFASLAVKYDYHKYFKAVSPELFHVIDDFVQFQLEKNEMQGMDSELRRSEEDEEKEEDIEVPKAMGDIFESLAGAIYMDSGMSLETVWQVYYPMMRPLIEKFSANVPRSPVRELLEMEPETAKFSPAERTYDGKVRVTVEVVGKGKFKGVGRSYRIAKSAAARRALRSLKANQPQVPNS
Of the large screens only hits and unclear results are named; the others gave an inactive call.

COc1cccc(OC)c1C(=O)NC(=O)Nc1cc(C(F)(F)F)cc(C(F)(F)F)c1	none
COC(=O)C1=C(C)NC2=C(C(=O)CC(C)(C)C2)C1c1cc2c(cc1Br)OCO2 (stereo unspecified)	none
CCOC(=O)c1cnc(NNS(=O)(=O)c2cc(C)c(Cl)cc2C)nc1C(F)(F)F	none
CCOC(=O)C(=CNc1ccc(F)c(C#N)c1)C(=O)OCC	Dicer inh 3.4
COC(=O)/C=C1\S/C(=N\c2ccccn2)N(c2cccc(C(F)(F)F)c2)C1=O	none
COc1cc2c(cc1OC)C1=C(C#N)CN(CCc3ccccc3)CN1CC2	none
CCOC(=O)c1cc(CC)sc1NC(=O)CSc1ccc(Cl)cc1	none
CC(=O)N(C(C)=O)c1cc(C)c(C#N)c2nc3ccccc3n12	none
Cc1cc(C)c(C(=O)CC2(O)C(=O)Nc3ccccc32)c(C)c1 (stereo unspecified)	none
CC(C)CC1Oc2ccccc2C2CC(c3ccccc3O)=NN12 (stereo unspecified)	Dicer inh 5.29
Cc1ccccc1Cn1c(SCc2nn[nH]n2)nc2c1c(=O)n(C)c(=O)n2C	Dicer inh 3.5
Cc1nnc2n1NC(c1ccc(Cl)cc1)C(C(=O)Nc1ccc(Br)cc1)S2 (stereo unspecified)	none
C/C(=N\OC(=O)Nc1c(C)cccc1C)c1sc2nc(C(F)(F)F)nn2c1C	none
Cc1nc2oc3c(-c4ccc(Br)cc4)ncnc3c2c2c1COC(C)(C)C2	none
Cc1cc(C)c2c(N)c(C(=O)NNC(=S)NCc3ccccc3)sc2n1	Dicer inh 3
Cc1ccc(C(=O)CSc2n[nH]c(-c3ccco3)n2)c(C)c1	none
COc1ccc(-c2noc(-c3ccc(F)cc3)n2)cc1	none
O=C(Nc1ccc(F)cc1)c1csc2c1CCCC2	none
Cc1ccc(NC(=S)Nc2cccc(C(F)(F)F)c2)c(C)c1	none
CCc1ccc(C2C(C(=O)OCCOC)=C(C)NC3=C2C(=O)CCC3)cc1 (stereo unspecified)	none
O=C(Nc1ccc(Cl)cc1)NN1CC(=O)N(c2ccccc2F)CC1=O	Dicer inh 4.9
CCOC(=O)C1=C(C)NC2=C(C(=O)c3ccccc32)C1c1ccccc1OC (stereo unspecified)	none
FC(F)(F)c1cc(-c2ccccc2)n[nH]1	none
CCCCNC(=O)c1cc2cccc([N+](=O)[O-])c2[nH]1	none
COc1ccc(CN2C(=O)c3oc4ccccc4c(=O)c3C2c2cccc(O)c2)cc1 (stereo unspecified)	none
O=[N+]([O-])c1ccc(NCc2ccc(Cl)c(Cl)c2)nc1	none
Nc1nnc(SCc2ccccc2Cl)s1	Dicer inh 11
COC(=O)c1cnc(N2CCSCC2)nc1C(F)(F)F	none
O=C(Nc1ccc(Cl)cc1)N1CCCc2ccccc21	Dicer inh 4.32
O=C1Nc2ccccc2/C1=C/c1c(-c2ccc3ccccc3c2)[nH]c2ccccc12	none
ONC=Nc1ccccc1Sc1nc2c(Cl)cc(Cl)cc2s1	none
Cc1cc(C)c2c(c1)-c1cc(C)nn1C(c1cccc(O)c1O)N2 (stereo unspecified)	Dicer inh 30
COc1ccc2c(c1)CCc1sc(NC(C)=O)nc1-2	Dicer inh 3.5
O=C(OCc1ccccc1)C1=NNC2(CC(=O)N(c3cccc(Br)c3)C2=O)C1 (stereo unspecified)	none
COc1ccc(CN2CCN(Cc3ccc(Br)cc3)CC2)c(OC)c1	none
CC1(C)CC(=O)C(C(C2=C(O)CC(C)(C)CC2=O)c2cccc(O)c2O)C(=O)C1 (stereo unspecified)	Dicer inh 4.3
CC(C(=O)NNC(=O)c1ccc(Cl)cc1)n1nnc(N2CCOCC2)n1 (stereo unspecified)	none
CCOC(=O)c1cnn(-c2ccc(N)cc2)c1C(F)(F)F	none
Cc1ccc(S(=O)(=O)Nc2ccc(-c3cn4cccc(C)c4n3)cc2)cc1	none
O=C(O)c1ccc(-n2nnnc2SCc2ccccc2Br)cc1	none
C=CCOC(=O)C(CC(=O)O)NC(=O)OCC1c2ccccc2-c2ccccc21 (stereo unspecified)	none
CCOC(=O)C1CCN(c2sccc2[N+](=O)[O-])CC1	none
O=C(CC1(O)C(=O)Nc2ccccc21)c1cccc2ccccc12 (stereo unspecified)	Dicer inh 5.2
Cc1c2n(c3ccccc13)CC/C2=N/OC(=O)Nc1ccc(Cl)cc1Cl	none
Cc1ccc(C)n1-c1cc([N+](=O)[O-])ccc1N1CCN(C(=O)N(C)C)CC1	none
CC1=C(C(=O)OCCOC(C)C)C(c2ccc(F)cc2)C2=C(CC(c3cccs3)CC2=O)N1 (stereo unspecified)	none
CC12c3ccccc3C(c3ccccc31)C1C(=O)N(c3ccccc3)C(=O)C12 (stereo unspecified)	none
CCCC(=O)N(c1ccc2oc(=O)sc2c1)S(=O)(=O)c1cc(OC)ccc1OC	none
CCCCn1c(CSCc2ccc(Cl)cc2)cn(-c2nnc(C(C)(C)C)s2)c1=O	none
Cc1ccc2nc(Cc3nc4ccc(C)cc4[nH]3)[nH]c2c1	none

Screening data as filed in PubChem BioAssay.
